Laboratory results reported in paper PMC7819943, “Rice protein-binding microarrays: a tool to detect cis-acting elements near promoter regions in rice”.
Over roughly 35,000 sequences, “fluorescence intensity (a.u.)” has its median near 10,000; the highest 2% begin near 52,000. The sample as a whole holds a higher share of the highest values than the screen did.

target: T1, OsWOX13 (Oryza sativa, UniProt Q5QMM3 1-267); test: protein-binding microarray (RPBM); PBS, 2% BSA, 51.3 ng/ul salmon testes DNA, 50 uM zinc acetate, 200 nM TF, 25 C, 1 h; high values mean tight binding; conditions: protein: recombinant; tags: N-terminal polyhistidine and DsRed monomer fusion (pET32a); label: CyDye5-dUTP incorporated in the synthesized complementary strand; 3' TTTTT single-stranded linker to array surface; dsDNA, one strand shown
T1 sequence: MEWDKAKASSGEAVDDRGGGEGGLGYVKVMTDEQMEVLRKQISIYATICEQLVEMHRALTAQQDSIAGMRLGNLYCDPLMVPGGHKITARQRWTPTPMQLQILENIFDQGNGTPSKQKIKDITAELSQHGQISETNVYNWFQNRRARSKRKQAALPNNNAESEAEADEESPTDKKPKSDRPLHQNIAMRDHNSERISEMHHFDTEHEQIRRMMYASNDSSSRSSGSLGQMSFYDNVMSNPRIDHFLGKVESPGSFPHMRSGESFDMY
How it was run: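 The binding signal for each feature is its fluorescence intensity in arbitrary units. An Axon 4000B scanner was used to read a custom Agilent array that had been made double-stranded with Cy5-dUTP primer extension, blocked with 2% BSA, incubated at 25 °C for 1 h with 200 nM protein in PBS, 2% BSA, salmon testes DNA and 50 µM zinc acetate, and washed. The protein was an N-terminal polyhistidine–DsRed transcription factor fusion from E. coli BL21-CodonPlus, purified on Ni–NTA.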

Sequence	binding signal
TGCCATTGTCAATCTCTCTGCTCTCCTCATGTAACTGATGCGGAGTCACCTAGTGCAG	3180 fluorescence intensity (a.u.)
TAATCAATTAAGAAATTAATTAATCCTTTGCTCCCTGATTCGGAGTCACCTAGTGCAG	54400 fluorescence intensity (a.u.)
TCCGTGATTAGCCATAAGTGCTACAGTAACCCACATGTGCCGGAGTCACCTAGTGCAG	35800 fluorescence intensity (a.u.)
TTCCGGACGTGTGATTGCGATGAGACGTGTTGCAATATCCCGGAGTCACCTAGTGCAG	7260 fluorescence intensity (a.u.)
GCTGACAGGGACAATCGGATGGAGCAGAATGTCTGAACGTCGGAGTCACCTAGTGCAG	11000 fluorescence intensity (a.u.)
ATTATTTGTGATTTGATTGCTAGTGATTTGAACTAATGGCCGGAGTCACCTAGTGCAG	64300 fluorescence intensity (a.u.)
TTTGATTTGGGAAAGATAATATATCTTGCTACTTTGTCTTCGGAGTCACCTAGTGCAG	18200 fluorescence intensity (a.u.)
ATTAATTAATTAGTGATCATACATAATTGAGGTGATTTATCGGAGTCACCTAGTGCAG	65000 fluorescence intensity (a.u.)
GTTTGATTGGAGCAATGTCTCAATGGGTGAGAAGATGAGGCGGAGTCACCTAGTGCAG	54300 fluorescence intensity (a.u.)
CTTTAATTGGTGCTTGTTAAACCTCTTAGTGCTTGTTAAACGGAGTCACCTAGTGCAG	29200 fluorescence intensity (a.u.)
AAGCCAATTAAACAACCAGATACTCAAGTTATAACATAATCGGAGTCACCTAGTGCAG	3700 fluorescence intensity (a.u.)
CGATTGATTGATTCTTGGTGCTCACTATCTCTAAATTGATCGGAGTCACCTAGTGCAG	59600 fluorescence intensity (a.u.)
GCAATAATTAATAAGGCTCTAGGATAATTCAAATGGTTTTCGGAGTCACCTAGTGCAG	9520 fluorescence intensity (a.u.)
TTAATTAATTGCTAATTACACTAATTAATTTATTGATAGCCGGAGTCACCTAGTGCAG	65200 fluorescence intensity (a.u.)
TAAGGTGCAGATTGATTTGCCATCCCAGAGCAGCAGCTTGCGGAGTCACCTAGTGCAG	29500 fluorescence intensity (a.u.)
TATTTTAGATTGATATACAATCTTTTGTGGTGTTAGCACTCGGAGTCACCTAGTGCAG	52900 fluorescence intensity (a.u.)
ATCTAATCTTGAATTAAACTCACTATCAATTCCCACCATCCGGAGTCACCTAGTGCAG	4380 fluorescence intensity (a.u.)
TCGTTCTTCATGGTTGGGGCTGATTAGGTTGATGAGATAGCGGAGTCACCTAGTGCAG	3850 fluorescence intensity (a.u.)
TGGTGGTGGTGGTGGTAGGGTTAGGGGTAGGAGGGGTCTCCGGAGTCACCTAGTGCAG	8890 fluorescence intensity (a.u.)
TATTATTTATTTTGTTTGTGATTTGCTTTGTTATTAATAGCGGAGTCACCTAGTGCAG	8380 fluorescence intensity (a.u.)
ATGTTCCTGATTACCCGGTTAGTAAAATTTGAATCGTACTCGGAGTCACCTAGTGCAG	10600 fluorescence intensity (a.u.)
TGAAAATGATGTCAATCAAACATGAGTGGGGCCTGCTTTGCGGAGTCACCTAGTGCAG	38500 fluorescence intensity (a.u.)

Sequence	binding signal
TATTGATATGATTTAAATTGTCCTTGGTCTTGGTGTATAACGGAGTCACCTAGTGCAG	40700 fluorescence intensity (a.u.)
GTGATAATGTCCATCAATCTAGCAAATCATTCTCACAACGCGGAGTCACCTAGTGCAG	26800 fluorescence intensity (a.u.)
TATAAAATTATAGATAATATAACATGTTTGCATGATGTTTCGGAGTCACCTAGTGCAG	5670 fluorescence intensity (a.u.)
AAAACAGTTTGATTAGCTTTCTGTCGAATCTGTCATGCATCGGAGTCACCTAGTGCAG	16500 fluorescence intensity (a.u.)
TCATGGTGATTGCGGCATGAGAGAGTGAGGGTTCTGCGAGCGGAGTCACCTAGTGCAG	10300 fluorescence intensity (a.u.)
ATATTCAGCTGATTGGGGCATTGGGTATTTGCAGTGAGCACGGAGTCACCTAGTGCAG	18500 fluorescence intensity (a.u.)
TTGATTGCTTGTTTGATTGGTGGTTCTTGAGCGAGAAGAGCGGAGTCACCTAGTGCAG	63300 fluorescence intensity (a.u.)
GTTTATGTTAGTGCTAGTGATTAGTACTTAAACATTCAGACGGAGTCACCTAGTGCAG	4010 fluorescence intensity (a.u.)
AAACCTATGACAATCAACCTTTTGACTGTCATACTAGCTCCGGAGTCACCTAGTGCAG	9360 fluorescence intensity (a.u.)
GTGATTGATTCGATTGATTGCCGCATCCACAGTTCTTTTCCGGAGTCACCTAGTGCAG	54700 fluorescence intensity (a.u.)
CTTATTAGCACATGATTAATTAATTATTAACTATTATAAACGGAGTCACCTAGTGCAG	19500 fluorescence intensity (a.u.)
AGCCACGCAATCAATTAAATAATTAAGATAGGTACACGTGCGGAGTCACCTAGTGCAG	26400 fluorescence intensity (a.u.)
GATGATTGACTTATTATGCTATAATAATATGCTGAATGAACGGAGTCACCTAGTGCAG	40600 fluorescence intensity (a.u.)
TGTAATTTGTTCTTGTTATCATCAATCCCATATAAACTGGCGGAGTCACCTAGTGCAG	22300 fluorescence intensity (a.u.)
CTAAATTGAATCTATCCACTTTGCCTCCTAAACTCACCCCCGGAGTCACCTAGTGCAG	54600 fluorescence intensity (a.u.)
ATAGCTAATTTTCGGTATGTTACACCATCCATCTGCCATGCGGAGTCACCTAGTGCAG	5050 fluorescence intensity (a.u.)
AAATGTCTTGTAGATTGATATATTACATGGAACAAAATTTCGGAGTCACCTAGTGCAG	3240 fluorescence intensity (a.u.)
GTATTAATTGGGGTGATTCATGACAACGATGAGATATTAACGGAGTCACCTAGTGCAG	32700 fluorescence intensity (a.u.)
TATCTACTAATTTAACTTATAAATGGGTTTATGGGTTGACCGGAGTCACCTAGTGCAG	11200 fluorescence intensity (a.u.)
CCGTGATTAGCCATAAGTGCTACAGTAACCCACATGTGCTCGGAGTCACCTAGTGCAG	57900 fluorescence intensity (a.u.)
GTGATGATTTATTTTCGAACTATCTAGCTATTTATCTAGACGGAGTCACCTAGTGCAG	9370 fluorescence intensity (a.u.)
ACTTGACAGCCCTAATTGATCTTATTACATGCAGAGGATCCGGAGTCACCTAGTGCAG	56300 fluorescence intensity (a.u.)
